PubChem BioAssay (NCATS)
Results filed as inconclusive are left out. Where a call stands in place of a potency, no number is given. Calls of active or inactive are those of the source. Calls come from the whole dose curve; as a rule, active = well fitted curve in the direction sought with a large enough effect; inconclusive = small, poorly fitted or top-dose-only effect, or another doubt; inactive = no such curve, though single readings can be large; an effect the other way counts as inactive or inconclusive.

molecular target: Aldehyde dehydrogenase, mitochondrial (Homo sapiens) (UniProt P05091); test: qHTS for Inhibitors of the Aldehyde Dehydrogenase Family (ALDH2) Primary screen (AID 2061308); settings: ALDH2 enzyme inhibition qHTS, 1536-well; series mostly up to 56 µM; note: nearly all actives have a fitted effect of over 55% in size

Structure (SMILES)	Potency
COc1cccc(CNc2ccc(S(=O)(=O)Nc3nc4c(C)cccc4s3)cc2)c1O	inactive
COc1cc(-c2ccc3ncnc(NCCc4cnc[nH]4)c3c2)cc(OC)c1OC	inactive
CCN(CC)C(=O)c1cc(S(=O)(=O)Cc2ccccc2)c(N2CCC(c3ccccc3)CC2)cc1N(CC)CCN(C)C	inactive
FC(F)(F)c1ccccc1-c1nc(NCc2ccc3c(c2)OCO3)c2ccccc2n1	inactive
COCC1CCCN(C(=O)CC(c2ccc3c(c2)OCO3)c2c(O)cc(OC)cc2OC)C1 (stereo not given)	inactive
O=C(Nc1ccc(F)c(C(F)(F)F)c1)Nc1ccc(-c2ccncc2)s1	inactive
CC(C)c1ccccc1-c1ncc(F)c(NC2(c3ccc(-c4cccnc4)cc3)CC2)n1	inactive
CCCCNc1nc(C)nc2c1nc(-c1ccccc1)n2CC1CCN(C)CC1	inactive
O=C1Nc2ccccc2C1Cc1cc(Cl)c(O)c(Cl)c1 (stereo not given)	inactive
Cc1ccc(NC(=O)CN2C(=O)N/C(=C\c3cccn3-c3cccc(C(=O)O)c3)C2=O)cc1	inactive
Brc1ccccc1-c1nc(NCc2ccc(-c3cccnc3)cc2)c2ccccc2n1	inactive
CC(=O)Nc1sc2cnccc2c1-c1nc2ccccc2s1	inactive
Cc1ccnc(NC(=S)N2CCCc3ccc(C(F)(F)F)cc32)c1	inactive
COc1ccc(C2c3c(ncn(CCN4CCOCC4)c3=N)Oc3ccc4ccccc4c32)cc1 (stereo not given)	inactive
CC(C)CCC[C@@H](C)[C@H]1CC[C@H]2[C@@H]3CC=C4C[C@@H](OC(=O)NCCN(C)C)CC[C@]4(C)[C@H]3CC[C@]12C	inactive
Cc1cc2c(s1)c(C#N)c(C(=O)NCc1ccccc1F)n2C	inactive
CCN(CC)CCCC(C)n1c(-c2ccccc2)nc2c(NCCOC)nc(C)nc21 (stereo not given)	inactive
COc1ccccc1C1N=C(Nc2nc3ccccc3o2)NC2=C1C(=O)CCC2 (stereo not given)	inactive
Cc1ccc(S(=O)(=O)Nc2cncc(C(=O)Nc3nc(-c4ccccc4)cs3)c2)cc1	inactive
Cc1cc(C)n2ncc(C(=O)NCc3ccccc3)c2n1	inactive

Structure (SMILES)	Potency
CCCn1c(-c2ccc(F)cc2)nc2c(N3CCN(Cc4nc(OC)cc(OC)n4)CC3)nc(C)nc21	inactive
c1ccc(OCc2nnc3ccc(-c4ccccc4)nn23)cc1	inactive
c1c[nH]c(CNc2ncnc3ccc(-c4ccoc4)cc23)n1	inactive
COc1ccc(NC(=O)c2cc(-c3ccc(C)c(C)c3)nc3ccccc23)cc1	inactive
O=C(NC1CCCc2c1cnn2-c1ccc(F)cc1F)c1ccccc1 (stereo not given)	inactive
CCCCC(OC(=O)CNC(=O)c1ccccc1)C(=O)Nc1cc(C(F)(F)F)ccc1Cl (stereo not given)	inactive
Cc1cccc(-n2cnc3cc(C(=O)N4CCC(N5CCOCC5)CC4)ccc32)c1	inactive
CCc1nn2c(=O)cc(N3C(C)CNCC3C)nc2s1 (stereo not given)	inactive
C=C1C(=O)O[C@@H]2C[C@H](C)[C@@H]3CC(=O)C(C)=C3C[C@H]12	inactive
O=C(NCCc1nc2ccccc2n1CCOc1ccccc1[N+](=O)[O-])C1CCCCC1	inactive
Cc1ccc(C[C@H](C(=O)O)N2C(=O)c3ccc(C(=O)O)cc3C2=O)cc1	inactive
O=C(CN1C(=O)N/C(=C\c2cccn2-c2cccc(C(=O)O)c2)C1=O)Nc1cccc(F)c1	inactive
CCCn1c(C)nc2c(N3CCOCC3)nc(C)nc21	inactive
C#CCCC(=O)Nc1sc2c(c1-c1nc3ccccc3s1)CCNC2	inactive
Fc1ccccc1N1CCN(c2nc(-c3cccs3)nc3ccccc23)CC1	inactive
CS(=O)(=O)c1ccc(C(=O)OCC#CCSc2nnc(-c3cccc4ccccc34)o2)cc1	inactive
Cc1ccc(OCCn2c(CCNC(=O)c3cccc4[nH]ccc34)nc3ccccc32)cc1	inactive
O=C1CCCc2cc(S(=O)(=O)Nc3cnccc3C(=O)Nc3nc(-c4ccccc4)cs3)ccc2N1	inactive
COC(=O)C1CCN(C(=O)c2ccc3c(c2)ncn3-c2cccc(C)c2)CC1	inactive
COc1cc(NS(=O)(=O)c2ccc(C)cc2)c(C(=O)Nc2nc(-c3ccccc3)cs2)cc1OC	inactive

molecular target: Retinaldehyde dehydrogenase 3 (Homo sapiens) (UniProt P47895); test: qHTS for Inhibitors of the Aldehyde Dehydrogenase Family (ALDH1A3) Primary screen (AID 2061315); settings: ALDH inhibition qHTS; series mostly up to 56 µM

Structure (SMILES)	Potency
COc1cccc(CNc2ccc(S(=O)(=O)Nc3nc4c(C)cccc4s3)cc2)c1O	inactive
COc1cc(-c2ccc3ncnc(NCCc4cnc[nH]4)c3c2)cc(OC)c1OC	inactive
CCN(CC)C(=O)c1cc(S(=O)(=O)Cc2ccccc2)c(N2CCC(c3ccccc3)CC2)cc1N(CC)CCN(C)C	inactive
FC(F)(F)c1ccccc1-c1nc(NCc2ccc3c(c2)OCO3)c2ccccc2n1	inactive
COCC1CCCN(C(=O)CC(c2ccc3c(c2)OCO3)c2c(O)cc(OC)cc2OC)C1 (stereo not given)	inactive
O=C(Nc1ccc(F)c(C(F)(F)F)c1)Nc1ccc(-c2ccncc2)s1	inactive
CC(C)c1ccccc1-c1ncc(F)c(NC2(c3ccc(-c4cccnc4)cc3)CC2)n1	inactive
CCCCNc1nc(C)nc2c1nc(-c1ccccc1)n2CC1CCN(C)CC1	inactive
O=C1Nc2ccccc2C1Cc1cc(Cl)c(O)c(Cl)c1 (stereo not given)	inactive
Cc1ccc(NC(=O)CN2C(=O)N/C(=C\c3cccn3-c3cccc(C(=O)O)c3)C2=O)cc1	inactive
Brc1ccccc1-c1nc(NCc2ccc(-c3cccnc3)cc2)c2ccccc2n1	inactive
CC(=O)Nc1sc2cnccc2c1-c1nc2ccccc2s1	inactive
Cc1ccnc(NC(=S)N2CCCc3ccc(C(F)(F)F)cc32)c1	inactive
COc1ccc(C2c3c(ncn(CCN4CCOCC4)c3=N)Oc3ccc4ccccc4c32)cc1 (stereo not given)	inactive
CC(C)CCC[C@@H](C)[C@H]1CC[C@H]2[C@@H]3CC=C4C[C@@H](OC(=O)NCCN(C)C)CC[C@]4(C)[C@H]3CC[C@]12C	inactive
Cc1cc2c(s1)c(C#N)c(C(=O)NCc1ccccc1F)n2C	inactive
CCN(CC)CCCC(C)n1c(-c2ccccc2)nc2c(NCCOC)nc(C)nc21 (stereo not given)	inactive
COc1ccccc1C1N=C(Nc2nc3ccccc3o2)NC2=C1C(=O)CCC2 (stereo not given)	inactive
Cc1ccc(S(=O)(=O)Nc2cncc(C(=O)Nc3nc(-c4ccccc4)cs3)c2)cc1	inactive
Cc1cc(C)n2ncc(C(=O)NCc3ccccc3)c2n1	inactive

Structure (SMILES)	Potency
CCCn1c(-c2ccc(F)cc2)nc2c(N3CCN(Cc4nc(OC)cc(OC)n4)CC3)nc(C)nc21	inactive
c1ccc(OCc2nnc3ccc(-c4ccccc4)nn23)cc1	inactive
c1c[nH]c(CNc2ncnc3ccc(-c4ccoc4)cc23)n1	inactive
COc1ccc(NC(=O)c2cc(-c3ccc(C)c(C)c3)nc3ccccc23)cc1	inactive
O=C(NC1CCCc2c1cnn2-c1ccc(F)cc1F)c1ccccc1 (stereo not given)	inactive
CCCCC(OC(=O)CNC(=O)c1ccccc1)C(=O)Nc1cc(C(F)(F)F)ccc1Cl (stereo not given)	inactive
Cc1cccc(-n2cnc3cc(C(=O)N4CCC(N5CCOCC5)CC4)ccc32)c1	inactive
CCc1nn2c(=O)cc(N3C(C)CNCC3C)nc2s1 (stereo not given)	inactive
C=C1C(=O)O[C@@H]2C[C@H](C)[C@@H]3CC(=O)C(C)=C3C[C@H]12	inactive
O=C(NCCc1nc2ccccc2n1CCOc1ccccc1[N+](=O)[O-])C1CCCCC1	inactive
Cc1ccc(C[C@H](C(=O)O)N2C(=O)c3ccc(C(=O)O)cc3C2=O)cc1	inactive
O=C(CN1C(=O)N/C(=C\c2cccn2-c2cccc(C(=O)O)c2)C1=O)Nc1cccc(F)c1	inactive
CCCn1c(C)nc2c(N3CCOCC3)nc(C)nc21	inactive
C#CCCC(=O)Nc1sc2c(c1-c1nc3ccccc3s1)CCNC2	inactive
Fc1ccccc1N1CCN(c2nc(-c3cccs3)nc3ccccc23)CC1	inactive
CS(=O)(=O)c1ccc(C(=O)OCC#CCSc2nnc(-c3cccc4ccccc34)o2)cc1	inactive
Cc1ccc(OCCn2c(CCNC(=O)c3cccc4[nH]ccc34)nc3ccccc32)cc1	inactive
O=C1CCCc2cc(S(=O)(=O)Nc3cnccc3C(=O)Nc3nc(-c4ccccc4)cs3)ccc2N1	inactive
COC(=O)C1CCN(C(=O)c2ccc3c(c2)ncn3-c2cccc(C)c2)CC1	inactive
COc1cc(NS(=O)(=O)c2ccc(C)cc2)c(C(=O)Nc2nc(-c3ccccc3)cs2)cc1OC	inactive
